Compound activity: PubChem BioAssay, several laboratories
The list is not random: actives were taken first. Their share in the collection is about 4.1%.
BoNT-F LC inh – inhibitors of Botulinum neurotoxin F light chain protease; Multiplex microsphere protease cleavage assay, flow cytometry; inhibition, % at 10 µM; 360,000 compounds, 0.22% hits; AID 588497; in the data active = inhibition above about 35%, passing the limit was not always enough; inconclusive = no clear call, values can overlap the other calls; note: plate controls were buffer without enzyme for full effect and enzyme alone for no effect
Anthrax LF inh2 – blocks Bacillus anthracis lethal factor protease | multiplex microsphere protease cleavage assay, LF | AID 588501 | 360,000 compounds, 0.12% hits | P15917 | inhibition, % at 10 µM; note: plate controls were buffer without enzyme for full effect and enzyme alone for no effect
Autofluor counter – counter-screen for toxin protease inhibitors: compound fluorescence; compound autofluorescence counterscreen, microsphere flow cytometry; active compounds read high; 360,000 compounds, 3.1% hits; fluorescence intensity (concentration not given with the values); in the data active = fluorescence intensity above about 16000; inconclusive = no clear call, values can overlap the other calls
BoNT A protease – BoNT A light chain protease inhibition; multiplex microsphere protease substrate cleavage, flow cytometry; inhibition, % at 10 µM; 360,000 compounds, 0.17% hits; note: plate controls were buffer without enzyme for full effect and enzyme alone for no effect
VHR inh abs – DUSP3 (human) phosphatase inhibition; recombinant VHR phosphatase, pNPP absorbance; inhibition, % at 13.3 µM; 290,000 compounds, 0.52% hits; AID 1654; in the data active = inhibition above about 50%
Target sequence (P51452 whole entry, looked up): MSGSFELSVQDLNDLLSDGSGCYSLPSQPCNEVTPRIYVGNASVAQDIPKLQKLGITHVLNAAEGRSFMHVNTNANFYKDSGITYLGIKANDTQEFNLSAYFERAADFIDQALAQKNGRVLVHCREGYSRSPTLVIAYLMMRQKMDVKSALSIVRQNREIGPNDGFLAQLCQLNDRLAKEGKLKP
MazF activator – activators of E. coli MazEF toxin-antitoxin RNase | FAM/BHQ RNA-DNA oligo cleavage fluorescence, 5 h | AID 504720 | activation, % at 20 µM | 350,000 compounds, 0.32% hits | P0AE70; in the data active = activation above about 50%
Target sequence (P0AE70 whole entry, looked up): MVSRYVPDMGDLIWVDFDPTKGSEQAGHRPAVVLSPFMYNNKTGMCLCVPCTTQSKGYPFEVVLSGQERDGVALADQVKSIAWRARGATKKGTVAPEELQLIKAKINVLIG
An asterisk follows results filed as active. Cut-off read from the data, not from the text of the source, unless noted: active = inhibition above about 30%; inconclusive = no clear call, values can overlap the other calls; inactive = below that.

For c1ccc(CSc2nnc(-c3cccs3)n2Cc2ccco2)cc1 the results were BoNT-F LC inh -7, Anthrax LF inh2 -1, Autofluor counter 20965*, BoNT A protease -5, VHR inh abs 9 and MazF activator 8.
`CN1C(=O)S/C(=C/c2cccnc2)C1=O` gave BoNT-F LC inh -4, Anthrax LF inh2 -1, Autofluor counter 21884*, BoNT A protease 0, VHR inh abs 4 and MazF activator 1.
For O=C(Nc1ccc(F)cc1)NC1CCN(Cc2nnnn2Cc2ccco2)CC1 the results were BoNT-F LC inh 0, Anthrax LF inh2 -2, Autofluor counter 22240*, BoNT A protease inconclusive, VHR inh abs -1 and MazF activator 0.
CC(C)C(c1nnnn1C(C)(C)C)N1CCOCC1 (configuration not stated) was read as BoNT-F LC inh -8, Anthrax LF inh2 -2, Autofluor counter 3708, BoNT A protease 0, VHR inh abs -25 and MazF activator 5.
`COCCn1cc(C(=S)N2CCOCC2)c2ccccc21` gave BoNT-F LC inh 0, Anthrax LF inh2 -4, Autofluor counter 22910*, BoNT A protease 0, VHR inh abs 21 and MazF activator 4.
`C=CCOc1cccc(/C=N/NC(=O)CC(=O)NC2CCCCC2)c1` gave BoNT-F LC inh -10, Anthrax LF inh2 4, Autofluor counter 4333, BoNT A protease 1, VHR inh abs 10 and MazF activator 8.
`CCOC(=O)CCCCCC(=O)Nc1ccc2c(c1)CC(=O)N([C@H](C)CO)C[C@H](C)[C@H](CN(C)S(=O)(=O)c1ccc(OC)cc1)O2` gave BoNT-F LC inh -2, Anthrax LF inh2 9, Autofluor counter 3463, BoNT A protease 0 and MazF activator -3.
`Fc1ccccc1/C=C1\CCCC2=C1Nc1nnnn1C2c1ccccc1F` (configuration not stated) gave BoNT-F LC inh 1, Anthrax LF inh2 1, Autofluor counter 22685*, BoNT A protease 0, VHR inh abs 25 and MazF activator -2.
CS(=O)(=O)Oc1ccc2c(c1)O/C(=C\c1cccnc1)C2=O was read as BoNT-F LC inh inconclusive, Anthrax LF inh2 -10, Autofluor counter 3718, BoNT A protease -4, VHR inh abs 4 and MazF activator 19.
Screening O=C(CCl)NC(Cc1ccccc1)C(=O)OCC(=O)c1ccc(-c2ccccc2)cc1 (configuration not stated) returned BoNT-F LC inh 2, Anthrax LF inh2 1, Autofluor counter 3796, BoNT A protease 0 and MazF activator 2.
`O=C(COC(=O)CCS(=O)(=O)c1ccccc1)NNC(=O)c1ccc([N+](=O)[O-])cc1` gave BoNT-F LC inh -3, Anthrax LF inh2 -4, Autofluor counter 3462, BoNT A protease 0 and MazF activator 4.
COc1ccc(C2C(C)C(=O)C(C)C(c3ccc(OC)cc3)N2N=O)cc1 (configuration not stated) was read as BoNT-F LC inh 0, Anthrax LF inh2 -5, Autofluor counter 4073, BoNT A protease 0 and MazF activator 6.
CCNC(=O)C1(C)CCN(C(=O)c2c(-c3ccccc3)noc2C)C1 (configuration not stated) was read as BoNT-F LC inh -2, Anthrax LF inh2 -3, Autofluor counter 3686 and BoNT A protease 0.
CC1CCCC/C1=N\NC(=S)Nc1ccccc1 (configuration not stated) was read as BoNT-F LC inh 3, Anthrax LF inh2 8, Autofluor counter 3006, BoNT A protease 0, VHR inh abs 2 and MazF activator 6.
`COc1ccc(CNc2ncc(-c3ccccc3)n2C)cc1` gave BoNT-F LC inh inconclusive, Anthrax LF inh2 2, Autofluor counter 3144, BoNT A protease 1, VHR inh abs 20 and MazF activator 11.
Screening COc1ccc(NC(=O)Nc2ccc3c(c2)CCC3)c(OC)c1 returned BoNT-F LC inh 0, Anthrax LF inh2 5, Autofluor counter 4450, BoNT A protease -2, VHR inh abs -11 and MazF activator 57*.
For COc1cccc(Nc2c(Nc3cccc(OC)c3)c(=O)c2=O)c1 the results were BoNT-F LC inh 9, Anthrax LF inh2 5, Autofluor counter 4050, BoNT A protease 4, VHR inh abs 59* and MazF activator -7.
`CC1CN(CC(=O)Nc2nc(-c3ccc(Cl)cc3)cs2)CC(C)O1` (configuration not stated) gave BoNT-F LC inh -12, Anthrax LF inh2 6, Autofluor counter 4451, BoNT A protease -4 and MazF activator 5.
CCN(C[C@H]1N[C@@](Cc2ccccc2)(C(=O)OC)[C@H]2C(=O)N(Cc3ccccc3)C(=O)[C@@H]12)C(=O)C1CCCCC1 was read as BoNT-F LC inh -1, Anthrax LF inh2 2, Autofluor counter 2959, BoNT A protease 0 and MazF activator -6.
O=C(Nc1cccc2ccccc12)c1cnccn1 was read as BoNT-F LC inh 4, Anthrax LF inh2 -9, Autofluor counter 2985, BoNT A protease 2, VHR inh abs 2 and MazF activator 6.
Screening O=C(O)c1ccc(COc2c(F)c(F)c(F)c(F)c2F)o1 returned BoNT-F LC inh 3, Anthrax LF inh2 -1, Autofluor counter 19586*, BoNT A protease 2, VHR inh abs 31 and MazF activator 4.
`Cc1ccc(-c2noc(CCC(=O)NCC3CCCO3)n2)cc1` (configuration not stated) gave BoNT-F LC inh -1, Anthrax LF inh2 -1, Autofluor counter 23346*, BoNT A protease 0, VHR inh abs -2 and MazF activator -25.
For COc1ccc(NC(=O)C2CCCCN2S(=O)(=O)c2ccc(F)cc2)c(OC)c1 (configuration not stated) the results were BoNT-F LC inh -8, Anthrax LF inh2 -1, Autofluor counter 17466*, BoNT A protease -1, VHR inh abs -4 and MazF activator -2.
Screening CCc1ccc2nc(N3C(=O)C(O)=C(C(=O)c4ccco4)C3c3cccs3)sc2c1 (configuration not stated) returned BoNT-F LC inh -20, Anthrax LF inh2 -12, Autofluor counter 3408, BoNT A protease 0, VHR inh abs 13 and MazF activator 79*.
CCOC(=O)N1CCN(C(=O)COC(=O)c2ccc(S(=O)(=O)N(CC)CC)cc2)CC1 was read as BoNT-F LC inh -8, Anthrax LF inh2 -7, Autofluor counter 6274, BoNT A protease 0 and MazF activator 0.
`COc1ccc(S(=O)(=O)N2CCC[C@@H]2C(=O)N2CCC[C@H]2C(=O)NCc2ccncc2)cc1C` gave BoNT-F LC inh 1, Anthrax LF inh2 2, Autofluor counter 4352 and BoNT A protease -1.
Screening Cc1ccc(C)n1-c1ccc(N2CCOCC2)nc1 returned BoNT-F LC inh -10, Anthrax LF inh2 -4, Autofluor counter 22547*, BoNT A protease 0, VHR inh abs -8 and MazF activator -2.
Oc1ccc(/C=N/NC(=S)Nc2cccnc2)c(O)c1O was read as BoNT-F LC inh -6, Anthrax LF inh2 -6, Autofluor counter 4137, BoNT A protease -3, VHR inh abs 26 and MazF activator 60*.
